# Laboratory results: PubChem BioAssay AID1117319 (Southern Research Institute, 2015)
# Hit rate of the full screen: of about 260,000 compounds, about 1,500 (0.58%) were called active. Roughly 5% stayed inconclusive and do not appear here.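 Rule for the calls: active = inhibition above a set limit at one or more doses, reproduced on every date tested; inconclusive = results disagree between test dates, or hit never tested in dose response; inactive = the rest.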 Only a sample is shown. Results with a measured potency or affinity are listed apart.
# Biological target: Virion infectivity factor (Human immunodeficiency virus type 1 group M subtype B (isolate BH10)) + Virion infectivity factor (Human immunodeficiency virus type 1 group M subtype B (isolate BRU/LAI)) + Virion infectivity factor (Human immunodeficiency virus type 1 group M subtype B (isolate PCV12)) + Virion infectivity factor (Human immunodeficiency virus type 1 group M subtype B (isolate HXB2)) + DNA dC->dU-editing enzyme APOBEC-3G (Homo sapiens) (UniProt P69720+P69721+P69722+P69723+Q9HC16)
# Test: HIV-1 Vif–A3G interaction blockers – biochemical, TR-FRET, GST-Vif 1-94, biotin-A3G peptide, dose response retest, primary screen (AID 1117319);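 note: Vif residues 1-94 fused to GST binding biotinylated APOBEC3G peptide 110-148; 0% = full assay without inhibitor and 100% = GST in place of GST-Vif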
# Conditions: TR-FRET GST-Vif / biotin-A3G peptide binding; stronger effect = higher value
row,SMILES,inhibition
1,CN(CCC#N)C(=O)CC(Cc1ccccc1)C1CCOC(C)(C)C1 (stereo not given),28.5% (inactive)
2,CCn1cnc2cc(NCc3ccncc3)ccc21,18.7% (inactive)
3,CCCn1cnc2cc(NCc3ccc(Br)cc3)ccc21,-8.23% (inactive)
4,CCCn1cnc2cc(NCc3ccccc3O)ccc21,-2.34% (inactive)
5,CC(C)n1cnc2cc(NCc3ccccn3)ccc21,14.4% (inactive)
6,CCNC(=S)NCCN1CCCCC1,-5.58% (inactive)
7,CC(=O)Nc1ccc(NC(=O)Cn2cc3c(n2)CCCC3)cc1,-2.34% (inactive)
8,Cc1cc(C)cc(NC(=O)Cn2cc3c(n2)CCCCC3)c1,0.97% (inactive)
9,Cc1cc(C)c2c(N)c(-c3nc4ccccc4[nH]3)sc2n1,1.28% (inactive)
10,CCN(CC)c1ccc(N2C(=O)CSC2=S)cc1,-8.43% (inactive)
11,O=C1CSC(=S)N1c1ccccc1,-4.55% (inactive)
12,Cc1ccc(S(=O)(=O)Nc2cccc(C(=O)N3CCCC3)c2)cc1F,3.33% (inactive)
13,O=c1oc2c3c4c(cc2c(C(F)(F)F)c1CCN1CCOCC1)CCCN4CCC3,16.6% (inactive)
14,CC(C)c1cc(=O)oc2c3c4c(cc12)CCCN4CCC3,13.8% (inactive)
15,N/C(=N\OC(=O)CN1C(=O)c2ccccc2C1=O)c1ccc(Cl)cc1,-10.1% (inactive)
16,COc1ccc(N2CCN(C(=O)COC(=O)c3oc4ccc(OC)cc4c3C)CC2)cc1,1.73% (inactive)
17,COc1ccc(NC(=O)C(NC(C)=O)C(=O)NCc2ccccc2)cc1 (stereo not given),2.8% (inactive)
18,O=C(Nc1ccn(-c2ccccc2)n1)c1ccc(Cl)cc1,-12.3% (inactive)
19,CC(=O)Nc1ccn(-c2ccccc2)n1,15.9% (inactive)
20,COc1ccc(S(=O)(=O)N(CC(=O)NCc2ccco2)C2CCCCC2)cc1OC,24% (inactive)
21,COC(=O)c1cc([N+](=O)[O-])c(C)c(C)n1,-2.89% (inactive)
22,CCN1CCc2c(C#N)c(N3CCOCC3)nc(NCc3ccccc3)c2C1,13.6% (inactive)

row,SMILES,inhibition
1,CCN1CCc2c(C#N)c(N3CCCCC3)nc(NCc3ccccc3)c2C1,25.2% (inactive)
2,CCCc1c(C)[nH]c2ccccc2c1=O,6.62% (inactive)
3,CC1=NN(c2ccc(Cl)c(C(=O)O)c2)C(=O)/C1=C\c1ccc(-c2ccc(C(=O)O)cc2)o1,1.61% (inactive)
4,CC1=NN(c2ccc(Cl)c(C(=O)O)c2)C(=O)C1,29.9% (inactive)
5,CC1=NN(c2ccc(C)cc2)C(=O)/C1=C\C=C\c1ccccc1,-3.38% (inactive)
6,CC1=NN(c2cccc(C(=O)O)c2)C(=O)/C1=C\C=C/c1ccccc1,29.5% (inactive)
7,O=C(CSc1nnc(CCCO)n1-c1ccccc1)Nc1nccs1,-0.69% (inactive)
8,CCOc1cc(CNCCO)cc(Br)c1OCc1ccc(Cl)cc1,-0.39% (inactive)
9,Nc1cc(=O)nc(SCC(=O)Nc2ccccc2Cl)n1-c1ccccc1,-1.2% (inactive)
10,Cc1ncsc1CCSc1nc2ccccc2c(=O)n1C,-1.02% (inactive)
11,COc1cc(OC)cc(C(=O)Nc2cccnc2)c1,7.36% (inactive)
12,COc1ccc(S(=O)CC(=O)Nc2ccccc2Cl)cc1 (stereo not given),-2.59% (inactive)
13,CCN(CC)c1ccc(C=Nc2cc(C)cc(C)c2)c(O)c1,9.03% (inactive)
14,CCN(CC)c1ccc(C=Nc2ccc(C#N)cc2)c(O)c1,-0.77% (inactive)
15,CCN(CC)c1ccc(C=Nc2ccccc2C)c(O)c1,-5.2% (inactive)
16,CCN(CC)c1ccc(C=Nc2ccccc2)c(O)c1,29.3% (inactive)
17,COc1nnc(-c2ccc(C)c(S(=O)(=O)NC(C)C)c2)c2ccccc12,-9.93% (inactive)
18,COc1ccc(C2=NC(CO)(CO)CO2)cc1,-8.98% (inactive)
19,O=C(Nc1ccc(S(=O)(=O)N2CCCC2)cc1)c1cc(=O)c2ccccc2o1,-4.62% (inactive)
20,CN(C)CC(=O)N1c2ccccc2Sc2ccc(Cl)cc21,3.03% (inactive)
21,O=C(CN1CCCc2ccccc21)NCCc1ccc(Cl)cc1,32.1% (inactive)
22,COc1ccc(CCNC(=O)CN2CCOc3ccccc32)cc1OC,2.79% (inactive)

row,SMILES,inhibition
1,NC1=CC(=O)C(=O)c2ccccc21,6.05% (inactive)
2,O=C1C=C(Nc2ccccc2)c2ccccc2C1=O,2.25% (inactive)
3,COc1cc(NC(=O)CS(=O)(=O)c2ccccc2)cc(OC)c1OC,-4.34% (inactive)
4,COc1cc(-c2nnc(NC(=O)CS(=O)(=O)c3ccc(C)cc3)o2)cc(OC)c1OC,-0.69% (inactive)
5,O=[N+]([O-])c1cccnc1N1CCN(c2ccc(F)cc2)CC1,-1.42% (inactive)
6,COCCCC1CCN(Cc2cn[nH]c2-c2cc(OC)c(OC)c(OC)c2)CC1,-14.3% (inactive)
7,O=C(O)c1cccc(N/N=C/c2ccc(-c3ccccc3)cc2)c1,6.67% (inactive)
8,CSc1ccc(/C=N/Nc2ccc(Cl)c(C(=O)O)c2)cc1,14.3% (inactive)
9,COC(=O)c1ccc(COc2ccccc2/C=N/Nc2cccc(C(=O)O)c2)cc1,9.8% (inactive)
10,O=C(O)c1cccc(N/N=C/c2ccc(OC(F)(F)F)cc2)c1,0.25% (inactive)
11,CN(C)S(=O)(=O)N1CCc2ccccc21,28.1% (inactive)
12,Cc1cc(OCCn2cnc3ccccc3c2=O)ccc1[N+](=O)[O-],3.47% (inactive)
13,COc1ccc(S(=O)(=O)/N=C2/C=CC(=O)C(C)=C2C)cc1,9.79% (inactive)
14,CCc1ccc(S(=O)(=O)/N=C2\C=C(NS(=O)(=O)c3ccccc3)C(=O)c3ccccc32)cc1,16% (inactive)
15,O=S(=O)(N=C1C=CC(=NS(=O)(=O)c2ccccc2)c2ccccc21)c1ccccc1,14.1% (inactive)
16,CCc1ccc(S(=O)(=O)ON2C(=O)c3ccccc3C2=O)cc1,5.83% (inactive)
17,Cc1ccc(CNC(=O)CSc2nc(N3CCCCC3)nc(N3CCCCC3)n2)cc1,4.78% (inactive)
18,COc1ccc(Nc2nc(OC)nc(N3CCOCC3)n2)cc1,-3.38% (inactive)
19,CC1=C(C(=O)OC2CCCCC2)C(c2cccs2)n2c(nc3ccccc32)N1 (stereo not given),-7.41% (inactive)
20,CN1CCc2ccccc2C1C1CCNCC1 (stereo not given),25.2% (inactive)
21,CN1CCc2cc3c(c4c2[C@H]1[C@H](O)c1ccccc1-4)OCO3,9.65% (inactive)
